Assay results published in PubChem BioAssay (Tox21).
Inconclusive results are not listed. A number with no mark means an inactive call. Active and inactive are the calls of the source. Calls follow the shape of the dose curve; as a rule, active = well fitted activation curve with a large enough effect in the repeat runs; inconclusive = weak or mixed curves; inactive = flat fitted curve, though single readings scatter.

Experiment: A CellTox Green Cytotoxicity Assay to monitor cytotoxicity in HEK293 cells - 8 hour (AID 1224884); also: nearly all actives have a fitted effect of over 35% in size
Settings: CellTox Green fluorescence; series mostly up to 76.8 µM; cytotoxicity increase: at the top concentration
Text: National Center for Advancing Translational Sciences [NCATS]
NIH Chemical Genomics Center [NCGC]
U.S. Environmental Protection Agency [EPA]
National Institutes of Environmental Health Sciences [NIEHS]
National Toxicology Program [NTP]
Cell-based models are critical for drug discovery. Determining the natural cytotoxic effects resulting from test compounds is an essential research activity. A CellTox Green Cytotoxicity Assay to monitor cytotoxicity in real time of continues cell culture during 40 hours of the compound treatment was used to screen Tox21 10K library compounds in Hek293 cells. CellTox Green Cytotoxicity Assay is a nonlytic, homogeneous, biofluorescent method to measure cytotoxicity in cell culture after experimental manipulation. The assay system uses a proprietary asymmetric cyanine dye that is excluded from viable cells but preferentially stains the dead cell's DNA. […] Viable cells produce no appreciable increases in fluorescence. Therefore, the fluorescence signal produced by the binding interaction with dead cell DNA is proportional to cytotoxicity.
The mixture of Hek293 cell suspension and reagents were dispensed at 600cells/6 ul/well in 1536-well tissue culture treated black solid bottom plates using a Multidrop dispenser. After the assay plates were incubated at a 37 C/5% CO2 incubator for 5 hours, 23 nL of compounds dissolved in DMSO, positive and negative controls was transferred to the assay plate by a pintool work station. The plates were incubated at 37 C for 40 hours. The fluorescence intensity were measured at 0h, 8h, 16h, 24h, 32h and 40h time points using ViewLux plate reader during compound treatment.
% is scaled to controls: 0 for no effect and ±100 for the full control effect; potency is read from the fitted curve at half-maximal effect.

Row | SMILES | Potency | cytotoxicity increase
1 | [Cl][Bi]([Cl])([c]1ccccc1)([c]1ccccc1)[c]1ccccc1 | 43.4 µM (active) | 
2 | N#CSc1ccc(N)c([N+](=O)[O-])c1 |  | -11.7%
3 | CCCC/C=C/CCCCO |  | 9.82%
4 | Nc1ccc(N)c2ccccc12 |  | 18.9%
5 | CCCCCOc1ccccc1/C(=C\SC)n1ccnc1 |  | -15.2% [at 35.3 µM]
6 | O=C(c1ccc(F)cc1)C1CCN(CCn2c(=O)[nH]c3ccccc3c2=O)CC1 |  | 7.4% [at 35.3 µM]
7 | CCc1cc(SCc2sc(-c3ccc(C(F)(F)F)cc3)nc2CN2CCN(c3ccc(OC)cc3)CC2)ccc1OCC(=O)O |  | 0.732%
8 | CNC(=O)c1ccccc1 |  | 1.08%
9 | Oc1ccc(Cl)cc1Sc1cc(Cl)ccc1O | inactive | 
10 | CC(C)(C)C(=O)OCOC(=O)C1N2C(=O)CC2S(=O)(=O)C1(C)C (stereo not given) |  | -1.64% [at 35.3 µM]
11 | O=C(OCC(COC(=O)c1ccccc1)(COC(=O)c1ccccc1)COC(=O)c1ccccc1)c1ccccc1 |  | -4.08%
12 | O=CC=C(c1ccccc1)c1ccccc1 |  | 14.9%
13 | COc1cccc(N)c1 |  | 20%
14 | COc1cc(-c2ccc(N=C=O)c(OC)c2)ccc1N=C=O |  | 10.4% [at 35.3 µM]
15 | Cc1cccc(CN2CCN(C(c3ccccc3)c3ccc(Cl)cc3)CC2)c1 (stereo not given) |  | 6.01% [at 35.3 µM]
16 | Cc1nc(-c2ccc3c(c2)CCN(CCC2CCC(NC(=O)/C=C/c4ccc(F)cc4)CC2)CC3)no1 (stereo not given) |  | -5.56% [at 35.3 µM]
17 | CCCCCCCCCCCCCCCC[N+](C)(C)CCN(Cc1ccc(OC)cc1)c1ncccn1 | 19 µM (active) | 
18 | CCC1OCC(COc2ccc(Oc3ccccc3)cc2)O1 (stereo not given) |  | 3.7%
19 | [O-][n+]1ccccc1SSc1cccc[n+]1[O-] | 10.4 µM (active) | 
20 | COC(=O)c1cc(Cl)ccc1OC |  | -3.39% [at 35.3 µM]

Row | SMILES | Potency | cytotoxicity increase
21 | CCOc1ccc2nc3cc(N)ccc3c(N)c2c1 |  | -4.62% [at 35.3 µM]
22 | C=CC(=O)OCC(CO)(COCC(COC(=O)C=C)(COC(=O)C=C)COC(=O)C=C)COC(=O)C=C |  | -1.41%
23 | O=C(Oc1cccc2cccnc12)c1ccccc1 |  | 1.82% [at 35.3 µM]
24 | COc1ccc(C(=O)/C(Br)=C\C(=O)O)cc1 |  | -18.3%
25 | CC1=NC(C)OC1C (stereo not given) |  | -0.889%
26 | CCC(C)(C)C1CCCCC1OC(C)=O (stereo not given) |  | 5.09%
27 | CC(C)(C)C1CCC(CC2=C(O)c3ccccc3C(=O)C2=O)CC1 (stereo not given) |  | 22.4% [at 35.3 µM]
28 | COc1cccc2c1C(=O)c1c(O)c3c(c(O)c1C2=O)C[C@@](O)(C(=O)CO)C[C@@H]3O[C@H]1C[C@H](N)[C@H](O[C@@H]2CCCCO2)[C@H](C)O1 |  | 1.67% [at 35.3 µM]
29 | On1ccccc1=S |  | 6.5%
30 | c1ccc(CSCc2ccccc2)cc1 |  | -10.6%
31 | CC(C)CCCCCCCCCCCCCCC(=O)O |  | -13.3%
32 | CC(C)(C)NC(=O)[C@@H]1C[C@@H]2CCCC[C@@H]2CN1C[C@@H](O)[C@H](Cc1ccccc1)NC(=O)[C@H](CC(N)=O)NC(=O)c1ccc2ccccc2n1 |  | 5.62%
33 | O=C(NO)C1(NS(=O)(=O)c2ccc(Oc3ccc(F)cc3)cc2)CCOCC1 |  | 1.08%
34 | CCCCN1C(=O)[C@@H]([C@H](O)C2CCCCC2)NC(=O)C12CCN(Cc1ccc(Oc3ccc(C(=O)O)cc3)cc1)CC2 |  | -1.19%
35 | CCCCN(CCCC)C(=O)N(CCCC)CCCC |  | -0.384%
36 | CO[Si](CCCNc1ccccc1)(OC)OC |  | -14.4%
37 | CC(C)=CCOc1ccc(/C=C/C(=O)c2ccc(OCC=C(C)C)cc2OCC(=O)O)cc1 |  | 1.69% [at 35.3 µM]
38 | CS(=O)(=O)CCNCc1ccc(-c2ccc3ncnc(Nc4ccc(OCc5cccc(F)c5)c(Cl)c4)c3c2)o1 |  | -11.4% [at 35.3 µM]
39 | Cc1oc(-c2ccccc2)nc1CCC(=O)c1ccc(CC2SC(=O)NC2=O)cc1 (stereo not given) |  | -8.57% [at 35.3 µM]
40 | O=c1[nH]cnc2nc[nH]c12 |  | -20.5% [at 35.3 µM]
